# Hits are enriched below; roughly 3.4% of the tested compounds scored in any of these assays.
# SIRT5 inh: sirtuin-5 (human) deacylase inhibition; Purified SirT5, succinyl-peptide AMC, trypsin-coupled fluorescence; inhibition, % at 15 µM; 1.1% of 330,000 active; AID 652115; in the data active = inhibition above about 15%
# Target sequence (Q9NXA8 whole entry, looked up): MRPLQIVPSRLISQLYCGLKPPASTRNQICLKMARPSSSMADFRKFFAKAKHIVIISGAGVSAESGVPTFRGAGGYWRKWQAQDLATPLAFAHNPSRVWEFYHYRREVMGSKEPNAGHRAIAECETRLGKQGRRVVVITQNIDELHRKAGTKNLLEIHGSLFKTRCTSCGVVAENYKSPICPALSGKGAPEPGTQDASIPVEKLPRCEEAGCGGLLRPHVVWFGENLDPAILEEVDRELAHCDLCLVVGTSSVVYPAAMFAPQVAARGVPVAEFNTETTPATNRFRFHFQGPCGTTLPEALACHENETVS
# PGC1a acetyl inh: PGC1a acetylation modulation, inhibitor mode. 0.17% of 350,000 active. inhibition, % at 15.6 µM. U2OS PGC1a acetylation, AlphaScreen anti-acetyl-lysine; with virally co-expressed GCN5 acetyltransferase. AID 651687;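 active = every replicate shows inhibition of at least 40%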;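 also: 0% = neutral control wells and 100% = positive control wells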
# LGR2 inh: blocks bursicon-induced cAMP signaling via Drosophila LGR2; HEK293 LGR2, CRE-luciferase, bursicon-stimulated, 4 h; inhibition, % at 9.99 µM; 0.35% of 380,000 active; AID 720647;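 active = drop in luminescence signal, shown as inhibition above about 50% in the replicate tests, limit read from the data, passing the limit was not always enough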;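 also: agonist challenge used bursicon conditioned medium at about half maximal strength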
# rRNA inh HTS: selective bacterial rRNA inhibition in E. coli; E. coli WT GFP vs humanized-ribosome RFP mutants, fluorescence, 24 h; stronger effect = lower value; DMSO median 0, no signal -100; GFP signal change (wild-type ribosome), % (test concentration not listed); 1.6% of 350,000 active; AID 720706;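 active = significant combined selectivity score with lowered wild-type GFP, culture density cut under 30%, mutant RFP and density less affected; inactive = any of these conditions unmet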
# PAX8 reporter: lowers PAX8-driven luciferase in RMG-I cells; RMG-I TPO-luciferase reporter, SteadyGlo, 24 h; inhibition, % at 12.6 µM; 1.2% of 360,000 active; AID 652154;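 active = mean replicate inhibition at least 60% with every replicate also reaching 60%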;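 also: luciferase light reporting Pax8 driven TPO promoter activity; plate controls were median of neutral control wells for no effect and mitoxantrone controls for full effect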
# EWS-Fli inh: inhibitors of EWS/Fli oncoprotein transcriptional activity; A673 NR0B1-luciferase reporter, viability-normalised; inhibition, % at 12.6 µM; 0.67% of 350,000 active; AID 651661;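 active = mean inhibition of at least 50% after viability correction, with every replicate also passing that limit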;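 also: firefly luciferase signal divided by Alamar Blue viability fluorescence both relative to DMSO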
# * marks the source's active call; other numbers are inactive results; . = no result given.
SMILES,SIRT5 inh,PGC1a acetyl inh,LGR2 inh,rRNA inh HTS,PAX8 reporter,EWS-Fli inh
COc1ccc(-c2cc3nc[nH]c(=O)c3s2)cc1,.,5,.,.,.,.
C[C@H](NC(=O)N(C)C[C@@H]1OCc2ccccc2-c2c(n(C)c3ccccc23)C(=O)N([C@H](C)CO)C[C@@H]1C)c1ccccc1,6,-12,31,-1,-8,6
COC(=O)CSc1ncnc2scc(-c3ccccc3)c12,-2,0,-6,-50,-11,4
Cc1noc(C)c1NC(=O)N(C)C[C@@H]1OCCCC[C@H](C)Oc2ccc(N(C)C)cc2C(=O)N([C@H](C)CO)C[C@H]1C,-6,-19,.,.,-14,3
CCCn1nc(NS(=O)(=O)c2ccccc2[N+](=O)[O-])c2cc3ccccc3nc21,-1,-13,-22,-21*,13,11
Nc1c(C(=O)c2ccccc2)sc2nsc(SCCN3CCOCC3)c12,-3,-32,-38,-27*,-50,-56
C[C@H](CO)N1C[C@H](C)[C@@H](CN(C)S(=O)(=O)c2cccs2)Oc2c(NC(=O)Cn3cnnn3)cccc2C1=O,.,.,.,-5,.,.
COc1ccc(NC(=O)Nc2ccc3c(c2)[C@@H]2C[C@@H](CC(=O)N4CCN(C)CC4)O[C@@H](CO)[C@@H]2O3)cc1,1,-2,-2,2,-11,4
COc1ccc(CNC(=O)N2CCN(c3ccccc3)CC2)cc1,16*,-7,14,4,-4,-5
COc1ccccc1C(=O)Nc1ccc2c(c1)C(=O)N(C)[C@@H]1CC[C@@H](CC(=O)NCc3ccc(Cl)c(Cl)c3)O[C@H]1CO2,4,28,24,-4,93*,2
C[C@H](CO)N1C[C@H](C)[C@H](CN(C)C(=O)C2CCCCC2)Oc2cc(-c3cccnc3)ccc2S1(=O)=O,0,-11,23,-7,.,2
CCN(C[C@H]1[C@H](c2ccccc2)[C@H](CO)N1C(C)=O)C(=O)NC(C)C,1,1,5,2,1,-2
Cc1cc(OCC(=O)NNC(=O)c2cnccn2)cc(C)c1Cl,1,85*,16,0,7,.
COC(=O)c1ccc(COc2ccc3c(c2)CCC3)o1,6,6,-99,-24*,-11,-88
O=Nc1c(O)ccc2cc(S(=O)(=O)O)ccc12,.,8,.,.,.,.
CCc1ccc(C(=O)CN(C#N)c2nc(C)cc(C)n2)cc1,4,49*,-6,.,16,.
Cc1ccccc1NC(=O)C1CCN(S(=O)(=O)c2cccs2)CC1,-1,-22,-3,1,1,11
CS(=O)(=O)c1ccc(C(=O)OCC(=O)N2CCN(CCC3CCCCC3)CC2)cc1[N+](=O)[O-],-2,.,-1,-14,105*,54*
Oc1ccccc1C=NNC(=S)NC1CC2C=CC1C2 (centres undefined),.,4,.,-57,-49,-2
CN(C)CC#Cc1ccc([C@@H]2[C@H](CO)N3CCCCN(CC4CC4)C[C@@H]23)cc1,-5,3,-13,5,0,0
Nc1n[nH]c(C2CC2)c1N=Nc1ccc(Cl)c(Cl)c1,-2,6,-36,-52*,-2,-24
COc1cccc(Oc2cn[nH]c2-c2ccc(O)cc2O)c1,.,1,-19,.,.,.
CCNC(=S)N(CCc1c(C)[nH]c2ccc(F)cc12)Cc1cccnc1,-2,19,8,-27*,-3,-1
CCOc1cc(/C=C/c2cccc[n+]2C)ccc1OCC(=O)Nc1ccc(C)cc1,2,.,-14,4,74*,-4
